Measured potencies and affinities stand elsewhere.
Key:
Klebsiella pneumoniae = conditions: Concentration 32 ug.mL-1;; ASSAY_TEST Inhibition of Bacterial Growth; detection method Absorption (OD600); MEDIA CAMHB; plate type 384well; NBS; CORNING #3640; time 18 hr
Candida albicans = conditions: Concentration 32 ug.mL-1; ASSAY_TEST Inhibition of Fungal Growth; detection method Absorption (OD530)
Cryptococcus neoformans = conditions: Concentration 32 ug.mL-1; ASSAY_TEST Inhibition of Fungal Growth; detection method Resazurin; Absorption (OD600-OD570); plate type 384well; NBS; CORNING #3640

| SMILES | Inhibition (Klebsiella pneumoniae) [%] | Inhibition (Candida albicans) [%] | Inhibition (Cryptococcus neoformans) [%] |
| --- | --- | --- | --- |
| O=C(Cn1nc2ccc(SCc3ccc(Cl)cc3)nn2c1=O)Nc1ccccc1 | 9.67 | 9.5 | -21.41 |
| COc1ccc(Cn2nc3ccc(-c4ccc(Cl)cc4)nn3c2=O)cc1F | 16.23 | 0.27 | -15.51 |
| CC(C)CCn1c(=O)c2ccc(C(=O)NC3CCCC3)cc2n2c(=S)[nH]nc12 | -1.87 | 0.86 | -11.12 |
| CCC(C)NC(=O)Cn1c(=O)c2nnc(C)n2c2ccccc21 (stereo not drawn) | 11.59 | 0.05 | -11.45 |
| Cc1ccc(-n2ccn3c(=O)n(Cc4cccc(Cl)c4)nc3c2=O)cc1C | 2.85 | 1.08 | -13.91 |
| Cc1ccccc1Oc1nccn2c(=O)n(CC(=O)Nc3ccc(F)cc3F)nc12 | 11.95 | -0.38 | -8.47 |
| CCc1ccc(NC(=O)CSc2nnc3ccc(C(=O)Nc4cccc(F)c4)cn23)cc1 | 0.94 | 1.65 | -4.96 |
| COc1ccc(CN(c2cc(C)cc(C)c2)S(=O)(=O)c2cccn3c(C)nnc23)cc1 | -1.14 | 2.31 | -5.62 |
| Cc1ccc(N(Cc2ccccc2)S(=O)(=O)c2ccc3nncn3c2)cc1F | 4.64 | 0.48 | -7.94 |
| Cc1nnc2c(S(=O)(=O)N(Cc3ccc(F)cc3)c3ccc(C(C)C)cc3)cccn12 | 1.5 | 2.93 | -6.86 |
| COc1cccc(Sc2nc3ccccc3n3c(=O)n(CC(=O)Nc4ccc(C)c(C)c4)nc23)c1 | 5.05 | 20.61 | -4.85 |
| COc1ccc(NC(=O)Cn2nc3c(SC4CCCCC4)nccn3c2=O)cc1Cl | -2.37 | 10.68 | -22.74 |
| Cc1ccc(NC(=O)CSc2nnc3ccc(C(=O)Nc4cccc(F)c4)cn23)c(C)c1 | 2.38 | 9.81 | -2.98 |
| CCc1ccc(NC(=O)Cn2nc3cc(C)nc(Nc4ccc(C)c(F)c4)n3c2=O)cc1 | 10.82 | 3.74 | -2.27 |
| Cc1nnc2c(S(=O)(=O)N(Cc3cc(F)cc(F)c3)c3cccc(F)c3)cccn12 | 4.57 | 6.53 | -8.02 |
| CC(C)Cn1c(=O)c2sccc2n2c(=O)n(CC(=O)N(C)c3ccccc3)nc12 | 9.42 | -0.55 | -10.06 |
| Cc1ccc(-c2cc3c4nnc(CCC(=O)N5CCC(Cc6ccccc6)CC5)n4ccn3n2)cc1C | 14.91 | 0.82 | -35.19 |
| COc1ccc(NC(=O)Cn2nc3nc(N4CCCCCC4)ccn3c2=O)cc1Cl | 8.5 | 2.73 | -7.14 |
| O=S(=O)(c1ccc2nncn2c1)N(Cc1ccccc1)c1ccc(F)c(F)c1 | 5.23 | 3.55 | -6.45 |
| COc1ccc(-c2nc(CSc3nc4ccccc4n4c(C(C)C)nnc34)c(C)o2)cc1OC | -2.06 | 3.02 | -7.98 |
| O=C(Cn1nc2nc(Nc3ccc(F)cc3)ccn2c1=O)N1CCCC1 | 10.98 | 0.53 | -8.71 |
